This is a sample that favours compounds with a hit; in the whole collection about 3.6% have one here.
esBAF inh: inhibitors of esBAF chromatin remodeling in mouse ES cells; Bmi1-luciferase knock-in reporter, 24 h; 100% = twice the neutral-well signal; reporter increase, % at 12.5 µM; actives 2% (n = 350,000); AID 602393; in the data active means activation above about 40%; inconclusive means no clear call, values can overlap the other calls;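 further: 0% = median of the plate's neutral control wells and 100% = double that signal; a rise in the Bmi1 reporter signal indicates esBAF inhibition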
PHOSPHO1 inh: PHOSPHO1 (human) inhibition; recombinant PHOSPHO1, absorbance phosphatase assay; Q8TCT1; inhibition, % at 13.3 µM; actives 1.1% (n = 290,000); in the data active means inhibition above about 60%
Target sequence (Q8TCT1 whole entry, looked up): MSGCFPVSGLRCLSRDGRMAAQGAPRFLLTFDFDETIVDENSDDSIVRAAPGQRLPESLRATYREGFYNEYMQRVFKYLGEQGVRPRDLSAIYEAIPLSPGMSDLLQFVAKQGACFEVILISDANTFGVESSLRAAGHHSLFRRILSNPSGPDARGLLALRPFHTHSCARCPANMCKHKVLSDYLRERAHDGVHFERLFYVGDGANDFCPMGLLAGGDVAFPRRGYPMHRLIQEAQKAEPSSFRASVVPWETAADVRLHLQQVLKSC
Wnt bcat act: activates Wnt/beta-catenin signaling in a reporter cell assay; activation, % at 9.35 µM; AID 743398; actives 1.2% (n = 300,000); activator, plate reader; in the data active means activation above about 30%, passing the limit was not always enough; inconclusive means no clear call, values can overlap the other calls;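 further: 0% = neutral control wells and 100% = positive control wells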
MITF TRPM1 HTS: increases MITF-driven TRPM1 promoter luciferase signal; SK-MEL-5 TRPM1-promoter luciferase, 24 h; % of positive control, neutral wells = 0; activation, % at 12.5 µM; actives 0.75% (n = 300,000);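 active means mean activation of at least 80% with every replicate also reaching 80%; inconclusive means mean reaches 80% but some replicate falls short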;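 further: 0% = neutral control wells and 100% = parthenolide positive control wells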
APOBEC3A inh: inhibitors of human APOBEC3A DNA deaminase. actives 0.41% (n = 330,000). inhibition, % at 20 µM. AID 493011. recombinant A3A, FAM/TAMRA ssDNA deamination fluorescence;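 active means at least 40% inhibition at 20 µM here, with at most 30% in a related deaminase screen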;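 further: plate controls were A3A with DMSO for no effect and wells lacking A3A enzyme for full effect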
Target sequence (P31941 whole entry, looked up): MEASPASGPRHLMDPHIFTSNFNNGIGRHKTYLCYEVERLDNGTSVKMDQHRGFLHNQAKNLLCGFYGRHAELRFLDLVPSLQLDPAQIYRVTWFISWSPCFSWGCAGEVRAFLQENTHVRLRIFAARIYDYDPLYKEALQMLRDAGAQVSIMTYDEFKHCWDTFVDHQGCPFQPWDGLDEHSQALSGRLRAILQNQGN
APOBEC3G inh: blocks human APOBEC3G single-stranded DNA deamination; recombinant A3G, ssDNA deamination FAM/TAMRA fluorescence; inhibition, % at 20 µM; actives 0.28% (n = 330,000); AID 493012;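 active means inhibition of at least 40% at 20 µM, with no more than 30% in the related APOBEC3A deaminase screen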;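 further: plate controls were DMSO wells with A3G for no effect and wells lacking A3G enzyme for full effect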
Numbers without * were called inactive; ? = inconclusive; nt = no result shown.

SMILES | esBAF inh | PHOSPHO1 inh | Wnt bcat act | MITF TRPM1 HTS | APOBEC3A inh | APOBEC3G inh
COc1ccc(-c2nc(SCC(=O)NCc3ccco3)c(-c3ccccc3)[nH]2)cc1OC | nt | 63* | 1 | -7 | -2 | -3
COc1ccccc1S(=O)(=O)Nc1ccc2c(c1)OC[C@@H](C)NC[C@@H](C)[C@@H](OC)CN(C)C2=O | -1 | nt | nt | nt | nt | nt
COc1ccc(Cl)cc1Nc1nc(-c2sc(NC(=O)C(C)(C)C)nc2C)cs1 | 7 | 101* | -16 | -21 | -3 | 7
COc1cc(OC)c2c(=O)cc(-c3ccccc3)oc2c1 | 36 | 48 | 52* | 47 | 3 | 18
S=C(NCCc1ccccc1)N1CCN(C(=S)NCCc2ccccc2)CC1 | -2 | nt | -3 | 4 | -3 | -5
CC(C)=C(NC(=O)c1ccccc1)C(=O)NCCc1nc2ccccc2[nH]1 | -2 | 64* | 1 | -3 | -4 | -6
O=C(CCS(=O)(=O)c1ccccc1)NC12CC3CC(CC(C3)C1)C2 | 36 | 0 | 0 | 97* | -3 | -2
COC(=O)C[C@@H]1CC[C@H]2[C@@H](COC[C@H](O)CN2CCC(F)(F)F)O1 | 0 | nt | nt | nt | nt | nt
COc1ccccc1CNC(=O)C[C@H]1CC[C@@H]2[C@H](COC[C@H](O)CN2Cc2cccc(-c3ccncc3)c2)O1 | 9 | nt | nt | nt | nt | nt
CS(=O)(=O)N1CCc2cc(C(=O)Nc3ccc(Br)cc3)ccc21 | 48* | nt | -2 | 19 | -3 | -7
CC(=O)Nc1ccc(NC(=O)c2cc(=O)c3ccccc3o2)cc1 | -1 | 35 | 3 | 30 | -5 | -13
O=c1[nH]c(-c2ccc(-c3cccc(Cl)c3)o2)nc2ccccc12 | 58* | nt | ? | 104* | 1 | 0
Cc1nc2cc3nc(C)sc3cc2s1 | 50* | 68* | nt | ? | 0 | 14
N#CCCn1cc(C=C(C#N)C#N)c(-c2ccc(Cl)cc2)n1 | nt | 60* | -2 | 5 | -2 | -6
COc1ccc(C2=NN(C(=O)CN3CCCCC3)C(c3ccc(C)cc3)C2)cc1 (stereo not drawn) | -1 | 56 | -1 | -2 | -4 | -6
O=C(Nc1cc(F)ccc1F)N1C[C@@H]2[C@H](c3ccccc31)[C@@H](CO)N2CC1CCCC1 | -5 | nt | nt | nt | nt | nt
C[C@@H]1CN([C@@H](C)CO)S(=O)(=O)c2ccc(-c3ccccc3)cc2O[C@H]1CN(C)Cc1ccccc1C(=O)O | -6 | nt | nt | nt | nt | nt
COC(=O)CN(c1ccc(OC)cc1OC)S(=O)(=O)c1ccccc1[N+](=O)[O-] | 0 | 6 | 1 | 1 | -2 | -7
COC(=O)c1ccc(-c2ccc(/C=N/N3C(=O)C4C5C=CC(CC5)C4C3=O)o2)cc1 (stereo not drawn) | 60* | 32 | 28 | 49 | -5 | -7
C[C@H](CO)N1C[C@H](C)[C@H](CN(C)C(=O)Cc2ccccc2)Oc2ncc(C#CCN(C)C)cc2C1=O | 0 | nt | nt | nt | nt | nt
Cc1cc(O)c(C(=O)/C=C/c2ccccc2)c(=O)o1 | 27 | 23 | 12 | -6 | 0 | -4
O=S(=O)(c1cccs1)N1CCN(Cc2nc3ccccc3s2)CC1 | -4 | 9 | 36* | nt | 3 | 1
COc1ccc(NC(=O)N(C)C[C@H]2OCCCC[C@@H](C)Oc3ccc(NS(=O)(=O)c4c(C)noc4C)cc3C(=O)N([C@H](C)CO)C[C@@H]2C)cc1 | 3 | nt | nt | nt | nt | nt
S=C(c1ccc(-c2ccc(Cl)cc2)o1)N1CCCCC1 | 29 | -13 | nt | 83* | -1 | -1
COC(=O)c1ccc(C(=O)Nc2ccc(F)cc2)cc1 | 67* | nt | 28 | 79 | 1 | -4
SMILES | esBAF inh | PHOSPHO1 inh | Wnt bcat act | MITF TRPM1 HTS | APOBEC3A inh | APOBEC3G inh
CC(c1ccco1)N(C(=O)COc1ccc(Cl)cc1)c1ccccn1 (stereo not drawn) | 72* | -12 | nt | 34 | 3 | 2
c1ccc(-c2nc(-c3cccnc3)cs2)cc1 | 52* | 25 | 11 | 35 | nt | nt
C[C@H]1CN([C@@H](C)CO)C(=O)c2cc(-c3ccccc3F)cnc2O[C@@H]1CN(C)Cc1cccc(C(=O)O)c1 | -6 | nt | nt | nt | nt | nt
C/C(=N\Nc1ccc([N+](=O)[O-])cc1)c1cccc(N)c1 | 85* | 13 | 26 | 108* | 2 | -2
COCC#Cc1ccc2c(c1)O[C@@H](CN(C)S(C)(=O)=O)[C@@H](C)CN([C@H](C)CO)S2(=O)=O | 0 | nt | nt | nt | nt | nt
Clc1ccc(SCc2nc3ccccc3[nH]2)cc1 | 36 | 8 | nt | 119* | 0 | -3
C=CCNc1nnc(SC2CC(=O)N(c3ccc(OCCC)cc3)C2=O)s1 (stereo not drawn) | 5 | 100* | nt | 8 | -1 | 32

Compound activity as filed in PubChem BioAssay.
